About 410 targets per protein were measured; listed, in parts, are those with the strongest signals and a random draw of the rest.
How the values were obtained:
Assay in all cases: glycan array binding signal (z-score within array); higher = stronger binding
Settings in all cases: glycan notation: IUPAC condensed, linker removed
[1] = molecular target: Fuc(a1-2)Gal(b1-3)GalNAc(a1-3)[Fuc(a1-2)]Gal(b1-4)Glc
Summary of the method: (§1)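 The Consortium for Functional Glycomics database supplied 3228 glycan arrays, of which those lacking an available protein sequence were dropped. The binding signal, a within-array Z-score, was averaged across arrays of the same protein sequence and across linkers. Negative scores can be read as non-binding.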

[2] = molecular target: Fuc(a1-2)Gal(b1-3)GalNAc(a1-3)[Fuc(a1-2)]Gal(b1-4)GlcNAc
Summary of the method: as §1

[3] = molecular target: Fuc(a1-2)Gal(b1-3)GalNAc(b1-4)[Neu5Ac(a2-3)]Gal(b1-4)Glc
Summary of the method: as §1

[4] = molecular target: Fuc(a1-2)Gal(b1-3)GlcNAc(b1-3)[Fuc(a1-2)Gal(b1-3)GlcNAc(b1-6)]GalNAc
Summary of the method: as §1

[5] = molecular target: Fuc(a1-2)Gal(b1-4)GlcNAc(b1-2)[Fuc(a1-2)Gal(b1-4)GlcNAc(b1-4)]Man(a1-3)[Fuc(a1-2)Gal(b1-4)GlcNAc(b1-2)Man(a1-6)]Man(b1-4)GlcNAc(b1-4)GlcNAc
Summary of the method: as §1

[6] = molecular target: Fuc(a1-2)Gal(b1-4)GlcNAc(b1-3)Gal(b1-4)GlcNAc(b1-2)Man(a1-3)[Fuc(a1-2)Gal(b1-4)GlcNAc(b1-3)Gal(b1-4)GlcNAc(b1-2)Man(a1-6)]Man(b1-4)GlcNAc(b1-4)GlcNAc
Summary of the method: as §1

[7] = molecular target: Fuc(a1-2)Gal(b1-4)GlcNAc6S
Summary of the method: as §1

[8] = molecular target: Fuc(a1-2)Gal(b1-4)[Fuc(a1-3)]GlcNAc(b1-2)[Fuc(a1-2)Gal(b1-4)[Fuc(a1-3)]GlcNAc(b1-4)]Man(a1-3)[Fuc(a1-2)Gal(b1-4)[Fuc(a1-3)]GlcNAc(b1-2)Man(a1-6)]Man(b1-4)GlcNAc(b1-4)GlcNAc
Summary of the method: as §1

[9] = molecular target: Fuc(a1-2)[Gal(a1-3)]Gal(b1-3)GalNAc
Summary of the method: as §1

[10] = molecular target: Fuc(a1-2)[Gal(a1-3)]Gal(b1-4)[Fuc(a1-3)]GlcNAc
Summary of the method: as §1

[11] = molecular target: Fuc(a1-3)[Gal(b1-4)]GlcNAc(b1-3)Gal(b1-3)[Fuc(a1-4)]GlcNAc
Summary of the method: as §1

[12] = molecular target: Gal(a1-3)Gal(b1-3)GlcNAc
Summary of the method: as §1

[13] = molecular target: Gal(a1-3)GalNAc
Summary of the method: as §1

[14] = molecular target: Gal(b1-3)GalNAc(a1-3)[Fuc(a1-2)]Gal(b1-4)Glc
Summary of the method: as §1

[15] = molecular target: Gal(b1-3)GalNAc(a1-3)[Fuc(a1-2)]Gal(b1-4)GlcNAc
Summary of the method: as §1

[16] = molecular target: Gal(b1-3)GlcNAc(b1-3)Gal(b1-4)[Fuc(a1-3)]GlcNAc
Summary of the method: as §1

[17] = molecular target: Gal(b1-3)GlcNAc(b1-6)GalNAc
Summary of the method: as §1

[18] = molecular target: Gal(b1-4)Glc6S
Summary of the method: as §1

[19] = molecular target: Gal(b1-4)GlcNAc(b1-2)Man(a1-6)[GlcNAc(b1-2)Man(a1-3)]Man(b1-4)GlcNAc(b1-4)GlcNAc
Summary of the method: as §1

[20] = molecular target: Gal(b1-4)GlcNAc(b1-2)[Gal(b1-4)GlcNAc(b1-4)]Man(a1-3)[GlcNAc(b1-4)][Gal(b1-4)GlcNAc(b1-2)Man(a1-6)]Man(b1-4)GlcNAc(b1-4)GlcNAc
Summary of the method: as §1

[21] = molecular target: Gal(b1-4)GlcNAc(b1-3)Gal(b1-4)GlcNAc(b1-2)Man(a1-3)[Gal(b1-4)GlcNAc(b1-3)Gal(b1-4)GlcNAc(b1-2)Man(a1-6)]Man(b1-4)GlcNAc(b1-4)GlcNAc
Summary of the method: as §1

[22] = molecular target: Gal(b1-4)GlcNAc(b1-3)Gal(b1-4)GlcNAc(b1-3)[Gal(b1-4)GlcNAc(b1-3)Gal(b1-4)GlcNAc(b1-6)]GalNAc
Summary of the method: as §1

[23] = molecular target: Gal(b1-4)GlcNAc6P
Summary of the method: as §1

[24] = molecular target: Gal3S(b1-3)GalNAc
Summary of the method: as §1

[25] = molecular target: Gal3S4S(b1-4)GlcNAc
Summary of the method: as §1

[26] = molecular target: GalNAc(a1-3)Gal
Summary of the method: as §1

[27] = molecular target: GalNAc(b1-3)GalNAc
Summary of the method: as §1

[28] = molecular target: GlcNAc(b1-2)Man(a1-3)[GlcNAc(b1-2)Man(a1-6)]Man(b1-4)GlcNAc(b1-4)GlcNAc
Summary of the method: as §1

[29] = molecular target: GlcNAc(b1-2)Man(a1-3)[GlcNAc(b1-4)][GlcNAc(b1-2)Man(a1-6)]Man(b1-4)GlcNAc(b1-4)GlcNAc
Summary of the method: as §1

[30] = molecular target: GlcNAc(b1-2)[GlcNAc(b1-4)]Man(a1-3)[GlcNAc(b1-4)][GlcNAc(b1-2)[GlcNAc(b1-6)]Man(a1-6)]Man(b1-4)GlcNAc(b1-4)[Fuc(a1-6)]GlcNAc
Summary of the method: as §1

[31] = molecular target: GlcNAc(b1-3)Gal(b1-4)GlcNAc(b1-3)Gal(b1-4)GlcNAc(b1-2)Man(a1-3)[GlcNAc(b1-3)Gal(b1-4)GlcNAc(b1-3)Gal(b1-4)GlcNAc(b1-2)Man(a1-6)]Man(b1-4)GlcNAc(b1-4)[Fuc(a1-6)]GlcNAc
Summary of the method: as §1

[32] = molecular target: GlcNAc(b1-3)Gal(b1-4)GlcNAc(b1-6)[GlcNAc(b1-3)Gal(b1-3)]GalNAc
Summary of the method: as §1

[33] = molecular target: GlcNAc(b1-4)GlcNAc(b1-4)GlcNAc
Summary of the method: as §1

[34] = molecular target: Kdn(a2-3)Gal(b1-3)GalNAc
Summary of the method: as §1

[35] = molecular target: Kdn(a2-6)Gal(b1-4)GlcNAc
Summary of the method: as §1

[36] = molecular target: Man(a1-2)Man(a1-3)[Man(a1-2)Man(a1-6)]Man(a1-6)[Man(a1-2)Man(a1-2)Man(a1-3)]Man(b1-4)GlcNAc(b1-4)GlcNAc
Summary of the method: as §1

[37] = molecular target: Man(a1-3)[Man(a1-6)]Man(a1-6)[Man(a1-2)Man(a1-3)]Man(b1-4)GlcNAc(b1-4)GlcNAc
Summary of the method: as §1

[38] = molecular target: Neu5Ac(a2-3)Gal(b1-4)GlcNAc(b1-3)Gal(b1-4)GlcNAc(b1-2)Man(a1-3)[Neu5Ac(a2-3)Gal(b1-4)GlcNAc(b1-3)Gal(b1-4)GlcNAc(b1-2)Man(a1-6)]Man(b1-4)GlcNAc(b1-4)GlcNAc
Summary of the method: as §1

[39] = molecular target: Neu5Ac(a2-3)Gal(b1-4)GlcNAc(b1-3)Gal(b1-4)GlcNAc(b1-3)Gal(b1-4)GlcNAc(b1-2)Man(a1-3)[Neu5Ac(a2-3)Gal(b1-4)GlcNAc(b1-3)Gal(b1-4)GlcNAc(b1-3)Gal(b1-4)GlcNAc(b1-2)Man(a1-6)]GalNAc
Summary of the method: as §1

[40] = molecular target: Neu5Ac(a2-3)Gal(b1-4)GlcNAc(b1-3)Gal(b1-4)GlcNAc(b1-3)[Neu5Ac(a2-3)Gal(b1-4)GlcNAc(b1-3)Gal(b1-4)GlcNAc(b1-6)]GalNAc
Summary of the method: as §1

[41] = molecular target: Neu5Ac(a2-3)GalNAc(b1-4)GlcNAc
Summary of the method: as §1

[42] = molecular target: Neu5Ac(a2-3)[GalNAc(b1-4)]Gal(b1-4)Glc
Summary of the method: as §1

[43] = molecular target: Neu5Ac(a2-3)[GalNAc(b1-4)]Gal(b1-4)GlcNAc(b1-3)GalNAc
Summary of the method: as §1

[44] = molecular target: Neu5Ac(a2-6)Gal(b1-4)GlcNAc(b1-3)Gal(b1-4)GlcNAc(b1-3)GalNAc
Summary of the method: as §1

[45] = molecular target: Neu5Ac(a2-6)Gal(b1-4)GlcNAc(b1-3)Gal(b1-4)GlcNAc(b1-3)[Neu5Ac(a2-6)Gal(b1-4)GlcNAc(b1-3)Gal(b1-4)GlcNAc(b1-6)]GalNAc
Summary of the method: as §1

[46] = molecular target: Neu5Ac(a2-6)Gal(b1-4)GlcNAc(b1-6)[Gal(b1-3)GlcNAc(b1-3)]Gal(b1-4)Glc
Summary of the method: as §1

[47] = molecular target: Neu5Ac(a2-6)GlcNAc(b1-4)GlcNAc
Summary of the method: as §1

[48] = molecular target: Neu5Ac(a2-8)Neu5Ac(a2-3)Gal(b1-4)Glc
Summary of the method: as §1

[49] = molecular target: Neu5Ac(a2-8)Neu5Ac(a2-8)Neu5Ac
Summary of the method: as §1

[50] = molecular target: Neu5Ac(b1-6)GalNAc
Summary of the method: as §1

B1: ABA (Agaricus bisporus), Q00022 (protein)
chain: MTYTISIRVYQTTPKGFFRPVERTNWKYANGGTWDEVRGEYVLTMGGSGTSGSLRFVSSDTDESFVATFGVHNYKRWCDIVTNLTNEQTALVINQEYYGVPIRDQARENQLTSYNVANAKGRRFAIEYTVTEGDNLKANLIIG
Question: Which results are given for B1?
Answer: glycan array binding signal (z-score) [1]: -0.201; glycan array binding signal (z-score) [2]: 0.475; glycan array binding signal (z-score) [3]: -0.192; glycan array binding signal (z-score) [4]: -0.172; glycan array binding signal (z-score) [5]: -0.048; glycan array binding signal (z-score) [6]: -0.157; glycan array binding signal (z-score) [7]: -0.289; glycan array binding signal (z-score) [8]: 0.231; glycan array binding signal (z-score) [9]: -0.239; glycan array binding signal (z-score) [10]: -0.155; glycan array binding signal (z-score) [11]: -0.058; glycan array binding signal (z-score) [12]: -0.192; glycan array binding signal (z-score) [13]: -0.118; glycan array binding signal (z-score) [14]: 3.56; glycan array binding signal (z-score) [15]: 3.27; glycan array binding signal (z-score) [16]: -0.245; glycan array binding signal (z-score) [17]: -0.25; glycan array binding signal (z-score) [18]: -0.203; glycan array binding signal (z-score) [19]: 2.81; glycan array binding signal (z-score) [20]: -0.25; glycan array binding signal (z-score) [21]: 2.52; glycan array binding signal (z-score) [22]: 1.8; glycan array binding signal (z-score) [23]: -0.104; glycan array binding signal (z-score) [24]: 2.46; glycan array binding signal (z-score) [25]: -0.254; glycan array binding signal (z-score) [26]: -0.234; glycan array binding signal (z-score) [27]: 0.071; glycan array binding signal (z-score) [28]: 5.72; glycan array binding signal (z-score) [29]: 2.54; glycan array binding signal (z-score) [30]: -0.287; glycan array binding signal (z-score) [31]: 1.39; glycan array binding signal (z-score) [32]: 2.74; glycan array binding signal (z-score) [33]: -0.093; glycan array binding signal (z-score) [34]: 0.099; glycan array binding signal (z-score) [35]: -0.239; glycan array binding signal (z-score) [36]: 0.46; glycan array binding signal (z-score) [37]: 2.82; glycan array binding signal (z-score) [38]: 2.72; glycan array binding signal (z-score) [39]: 2.8; glycan array binding signal (z-score) [40]: 0; glycan array binding signal (z-score) [41]: -0.276; glycan array binding signal (z-score) [42]: -0.249; glycan array binding signal (z-score) [43]: 1.31; glycan array binding signal (z-score) [44]: -0.201; glycan array binding signal (z-score) [45]: 2.26; glycan array binding signal (z-score) [46]: -0.255; glycan array binding signal (z-score) [47]: -0.229; glycan array binding signal (z-score) [48]: -0.267; glycan array binding signal (z-score) [49]: -0.247; glycan array binding signal (z-score) [50]: -0.191

Source: the supplement of paper PMC8728848
